# From the supplement of paper PMC10849652
# The full data set covers some 7,900 targets. This sample favours those with a hit. About 0.6% of all pairs of compound and target were hits. Unmarked numbers belong to inactive results.
# How the values were obtained:
# Test in all cases: log2 fold change, soluble protein after heating vs DMSO (PISA); higher = thermal stabilisation; K562 cells, 10 uM, 30 min; active = over 0.2 and 3.5 SD of the protein, either way, in both replicates (recomputed)
# [1] = compound: CS(=O)(=O)c1ccc(-c2cnc(N)c(C(=O)Nc3ccccc3)n2)cc1
# Outline: (§1)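 K562 cells (2×10^6 cells/mL) were treated with 10 μM compound for 30 min, and aliquots were heated for 3 min over 48°C-58°C. Pooled aliquots were extracted in PBS with 0.5% NP-40 at 4°C, and the supernatant after 21,000xg for 90 min was measured by TMTpro 16plex LC-MS/MS with channel sums equalised. Reported thermal stability, relative to control samples and from duplicates, is a log2 fold change.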
# crizotinib = compound: C[C@@H](Oc1cc(-c2cnn(C3CCNCC3)c2)cnc1N)c1c(Cl)ccc(F)c1Cl [crizotinib]
# Outline: as §1
# [2] = compound: C[C@@H]1COCCN1C2=NC(=NC(=C2)C3(CC3)S(=O)(=O)C)C4=C5C=CNC5=CC=C4
# Outline: as §1
# [3] = compound: C[C@H](C1=CC=C(C=C1)C(=O)NC2=C3C=CNC3=NC=C2)N
# Outline: as §1
# duvelisib = compound: C[C@H](Nc1ncnc2nc[nH]c12)c1cc2cccc(Cl)c2c(=O)n1-c1ccccc1 [duvelisib]
# Outline: as §1
# gandotinib = compound: Cc1cc(Nc2cc(CN3CCOCC3)c3nc(C)c(Cc4ccc(Cl)cc4F)n3n2)n[nH]1 [gandotinib]
# Outline: as §1
# tozasertib = compound: Cc1cc(Nc2cc(N3CCN(C)CC3)nc(Sc3ccc(NC(=O)C4CC4)cc3)n2)n[nH]1 [tozasertib]
# Outline: as §1
# [4] = compound: Cc1cc(SCc2sc(-c3ccc(C(F)(F)F)cc3)nc2C)ccc1OCC(=O)O
# Outline: as §1
# doramapimod = compound: Cc1ccc(-n2nc(C(C)(C)C)cc2NC(=O)Nc2ccc(OCCN3CCOCC3)c3ccccc23)cc1 [doramapimod]
# Outline: as §1
# ispinesib = compound: Cc1ccc(C(=O)N(CCCN)[C@@H](c2nc3cc(Cl)ccc3c(=O)n2Cc2ccccc2)C(C)C)cc1 [ispinesib]
# Outline: as §1
# bafetinib = compound: Cc1ccc(NC(=O)c2ccc(CN3CC[C@H](N(C)C)C3)c(C(F)(F)F)c2)cc1Nc1nccc(-c2cncnc2)n1 [bafetinib]
# Outline: as §1
# [5] = compound: Cc1cccc(CC(=O)N2CCc3c2ccc(-c2cn(C)c4ncnc(N)c24)c3F)n1
# Outline: as §1
# nilotinib = compound: Cc1cn(-c2cc(NC(=O)c3ccc(C)c(Nc4nccc(-c5cccnc5)n4)c3)cc(C(F)(F)F)c2)cn1 [nilotinib]
# Outline: as §1
# [6] = compound: Cc1nc(Nc2n[nH]c3c2CN(C(=O)N[C@H](CN(C)C)c2ccccc2)C3(C)C)c2sccc2n1
# Outline: as §1
# dasatinib = compound: Cc1nc(Nc2ncc(C(=O)Nc3c(C)cccc3Cl)s2)cc(N2CCN(CCO)CC2)n1 [dasatinib]
# Outline: as §1
# [7] = compound: Cc1ncc(-c2ccnc(Nc3ccc(S(C)(=O)=O)cc3)n2)n1C(C)C
# Outline: as §1
# [8] = compound: Cn1cc(-c2ccc3c(c2)CCN3C(=O)Cc2cccc(C(F)(F)F)c2)c2c(N)ncnc21
# Outline: as §1
# [9] = compound: Cn1cc(-c2ccc3nnc(C(F)(F)c4ccc5ncccc5c4)n3n2)cn1
# Outline: as §1
# tipifarnib = compound: Cn1cncc1[C@@](N)(c1ccc(Cl)cc1)c1ccc2c(c1)c(-c1cccc(Cl)c1)cc(=O)n2C [tipifarnib]
# Outline: as §1
# mubritinib = compound: FC(F)(F)c1ccc(/C=C/c2nc(COc3ccc(CCCCn4ccnn4)cc3)co2)cc1 [mubritinib]
# Outline: as §1
# Sequence of UniProt P06865 (P06865 whole entry, looked up): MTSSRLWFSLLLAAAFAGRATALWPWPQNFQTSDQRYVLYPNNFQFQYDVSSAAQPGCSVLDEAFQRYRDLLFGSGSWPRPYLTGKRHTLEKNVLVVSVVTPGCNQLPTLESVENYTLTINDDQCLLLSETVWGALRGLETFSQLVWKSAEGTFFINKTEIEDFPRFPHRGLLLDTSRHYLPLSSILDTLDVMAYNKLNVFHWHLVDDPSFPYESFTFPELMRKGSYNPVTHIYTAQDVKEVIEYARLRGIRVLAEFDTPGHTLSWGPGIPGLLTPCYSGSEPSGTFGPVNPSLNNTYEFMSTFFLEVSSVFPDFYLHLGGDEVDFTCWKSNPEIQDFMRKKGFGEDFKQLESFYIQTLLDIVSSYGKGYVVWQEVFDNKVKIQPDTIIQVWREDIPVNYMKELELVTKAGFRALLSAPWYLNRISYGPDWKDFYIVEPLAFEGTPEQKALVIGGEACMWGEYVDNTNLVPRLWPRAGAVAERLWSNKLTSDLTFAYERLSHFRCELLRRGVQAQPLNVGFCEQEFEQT
# Sequence of UniProt Q14517 (Q14517 whole entry, looked up): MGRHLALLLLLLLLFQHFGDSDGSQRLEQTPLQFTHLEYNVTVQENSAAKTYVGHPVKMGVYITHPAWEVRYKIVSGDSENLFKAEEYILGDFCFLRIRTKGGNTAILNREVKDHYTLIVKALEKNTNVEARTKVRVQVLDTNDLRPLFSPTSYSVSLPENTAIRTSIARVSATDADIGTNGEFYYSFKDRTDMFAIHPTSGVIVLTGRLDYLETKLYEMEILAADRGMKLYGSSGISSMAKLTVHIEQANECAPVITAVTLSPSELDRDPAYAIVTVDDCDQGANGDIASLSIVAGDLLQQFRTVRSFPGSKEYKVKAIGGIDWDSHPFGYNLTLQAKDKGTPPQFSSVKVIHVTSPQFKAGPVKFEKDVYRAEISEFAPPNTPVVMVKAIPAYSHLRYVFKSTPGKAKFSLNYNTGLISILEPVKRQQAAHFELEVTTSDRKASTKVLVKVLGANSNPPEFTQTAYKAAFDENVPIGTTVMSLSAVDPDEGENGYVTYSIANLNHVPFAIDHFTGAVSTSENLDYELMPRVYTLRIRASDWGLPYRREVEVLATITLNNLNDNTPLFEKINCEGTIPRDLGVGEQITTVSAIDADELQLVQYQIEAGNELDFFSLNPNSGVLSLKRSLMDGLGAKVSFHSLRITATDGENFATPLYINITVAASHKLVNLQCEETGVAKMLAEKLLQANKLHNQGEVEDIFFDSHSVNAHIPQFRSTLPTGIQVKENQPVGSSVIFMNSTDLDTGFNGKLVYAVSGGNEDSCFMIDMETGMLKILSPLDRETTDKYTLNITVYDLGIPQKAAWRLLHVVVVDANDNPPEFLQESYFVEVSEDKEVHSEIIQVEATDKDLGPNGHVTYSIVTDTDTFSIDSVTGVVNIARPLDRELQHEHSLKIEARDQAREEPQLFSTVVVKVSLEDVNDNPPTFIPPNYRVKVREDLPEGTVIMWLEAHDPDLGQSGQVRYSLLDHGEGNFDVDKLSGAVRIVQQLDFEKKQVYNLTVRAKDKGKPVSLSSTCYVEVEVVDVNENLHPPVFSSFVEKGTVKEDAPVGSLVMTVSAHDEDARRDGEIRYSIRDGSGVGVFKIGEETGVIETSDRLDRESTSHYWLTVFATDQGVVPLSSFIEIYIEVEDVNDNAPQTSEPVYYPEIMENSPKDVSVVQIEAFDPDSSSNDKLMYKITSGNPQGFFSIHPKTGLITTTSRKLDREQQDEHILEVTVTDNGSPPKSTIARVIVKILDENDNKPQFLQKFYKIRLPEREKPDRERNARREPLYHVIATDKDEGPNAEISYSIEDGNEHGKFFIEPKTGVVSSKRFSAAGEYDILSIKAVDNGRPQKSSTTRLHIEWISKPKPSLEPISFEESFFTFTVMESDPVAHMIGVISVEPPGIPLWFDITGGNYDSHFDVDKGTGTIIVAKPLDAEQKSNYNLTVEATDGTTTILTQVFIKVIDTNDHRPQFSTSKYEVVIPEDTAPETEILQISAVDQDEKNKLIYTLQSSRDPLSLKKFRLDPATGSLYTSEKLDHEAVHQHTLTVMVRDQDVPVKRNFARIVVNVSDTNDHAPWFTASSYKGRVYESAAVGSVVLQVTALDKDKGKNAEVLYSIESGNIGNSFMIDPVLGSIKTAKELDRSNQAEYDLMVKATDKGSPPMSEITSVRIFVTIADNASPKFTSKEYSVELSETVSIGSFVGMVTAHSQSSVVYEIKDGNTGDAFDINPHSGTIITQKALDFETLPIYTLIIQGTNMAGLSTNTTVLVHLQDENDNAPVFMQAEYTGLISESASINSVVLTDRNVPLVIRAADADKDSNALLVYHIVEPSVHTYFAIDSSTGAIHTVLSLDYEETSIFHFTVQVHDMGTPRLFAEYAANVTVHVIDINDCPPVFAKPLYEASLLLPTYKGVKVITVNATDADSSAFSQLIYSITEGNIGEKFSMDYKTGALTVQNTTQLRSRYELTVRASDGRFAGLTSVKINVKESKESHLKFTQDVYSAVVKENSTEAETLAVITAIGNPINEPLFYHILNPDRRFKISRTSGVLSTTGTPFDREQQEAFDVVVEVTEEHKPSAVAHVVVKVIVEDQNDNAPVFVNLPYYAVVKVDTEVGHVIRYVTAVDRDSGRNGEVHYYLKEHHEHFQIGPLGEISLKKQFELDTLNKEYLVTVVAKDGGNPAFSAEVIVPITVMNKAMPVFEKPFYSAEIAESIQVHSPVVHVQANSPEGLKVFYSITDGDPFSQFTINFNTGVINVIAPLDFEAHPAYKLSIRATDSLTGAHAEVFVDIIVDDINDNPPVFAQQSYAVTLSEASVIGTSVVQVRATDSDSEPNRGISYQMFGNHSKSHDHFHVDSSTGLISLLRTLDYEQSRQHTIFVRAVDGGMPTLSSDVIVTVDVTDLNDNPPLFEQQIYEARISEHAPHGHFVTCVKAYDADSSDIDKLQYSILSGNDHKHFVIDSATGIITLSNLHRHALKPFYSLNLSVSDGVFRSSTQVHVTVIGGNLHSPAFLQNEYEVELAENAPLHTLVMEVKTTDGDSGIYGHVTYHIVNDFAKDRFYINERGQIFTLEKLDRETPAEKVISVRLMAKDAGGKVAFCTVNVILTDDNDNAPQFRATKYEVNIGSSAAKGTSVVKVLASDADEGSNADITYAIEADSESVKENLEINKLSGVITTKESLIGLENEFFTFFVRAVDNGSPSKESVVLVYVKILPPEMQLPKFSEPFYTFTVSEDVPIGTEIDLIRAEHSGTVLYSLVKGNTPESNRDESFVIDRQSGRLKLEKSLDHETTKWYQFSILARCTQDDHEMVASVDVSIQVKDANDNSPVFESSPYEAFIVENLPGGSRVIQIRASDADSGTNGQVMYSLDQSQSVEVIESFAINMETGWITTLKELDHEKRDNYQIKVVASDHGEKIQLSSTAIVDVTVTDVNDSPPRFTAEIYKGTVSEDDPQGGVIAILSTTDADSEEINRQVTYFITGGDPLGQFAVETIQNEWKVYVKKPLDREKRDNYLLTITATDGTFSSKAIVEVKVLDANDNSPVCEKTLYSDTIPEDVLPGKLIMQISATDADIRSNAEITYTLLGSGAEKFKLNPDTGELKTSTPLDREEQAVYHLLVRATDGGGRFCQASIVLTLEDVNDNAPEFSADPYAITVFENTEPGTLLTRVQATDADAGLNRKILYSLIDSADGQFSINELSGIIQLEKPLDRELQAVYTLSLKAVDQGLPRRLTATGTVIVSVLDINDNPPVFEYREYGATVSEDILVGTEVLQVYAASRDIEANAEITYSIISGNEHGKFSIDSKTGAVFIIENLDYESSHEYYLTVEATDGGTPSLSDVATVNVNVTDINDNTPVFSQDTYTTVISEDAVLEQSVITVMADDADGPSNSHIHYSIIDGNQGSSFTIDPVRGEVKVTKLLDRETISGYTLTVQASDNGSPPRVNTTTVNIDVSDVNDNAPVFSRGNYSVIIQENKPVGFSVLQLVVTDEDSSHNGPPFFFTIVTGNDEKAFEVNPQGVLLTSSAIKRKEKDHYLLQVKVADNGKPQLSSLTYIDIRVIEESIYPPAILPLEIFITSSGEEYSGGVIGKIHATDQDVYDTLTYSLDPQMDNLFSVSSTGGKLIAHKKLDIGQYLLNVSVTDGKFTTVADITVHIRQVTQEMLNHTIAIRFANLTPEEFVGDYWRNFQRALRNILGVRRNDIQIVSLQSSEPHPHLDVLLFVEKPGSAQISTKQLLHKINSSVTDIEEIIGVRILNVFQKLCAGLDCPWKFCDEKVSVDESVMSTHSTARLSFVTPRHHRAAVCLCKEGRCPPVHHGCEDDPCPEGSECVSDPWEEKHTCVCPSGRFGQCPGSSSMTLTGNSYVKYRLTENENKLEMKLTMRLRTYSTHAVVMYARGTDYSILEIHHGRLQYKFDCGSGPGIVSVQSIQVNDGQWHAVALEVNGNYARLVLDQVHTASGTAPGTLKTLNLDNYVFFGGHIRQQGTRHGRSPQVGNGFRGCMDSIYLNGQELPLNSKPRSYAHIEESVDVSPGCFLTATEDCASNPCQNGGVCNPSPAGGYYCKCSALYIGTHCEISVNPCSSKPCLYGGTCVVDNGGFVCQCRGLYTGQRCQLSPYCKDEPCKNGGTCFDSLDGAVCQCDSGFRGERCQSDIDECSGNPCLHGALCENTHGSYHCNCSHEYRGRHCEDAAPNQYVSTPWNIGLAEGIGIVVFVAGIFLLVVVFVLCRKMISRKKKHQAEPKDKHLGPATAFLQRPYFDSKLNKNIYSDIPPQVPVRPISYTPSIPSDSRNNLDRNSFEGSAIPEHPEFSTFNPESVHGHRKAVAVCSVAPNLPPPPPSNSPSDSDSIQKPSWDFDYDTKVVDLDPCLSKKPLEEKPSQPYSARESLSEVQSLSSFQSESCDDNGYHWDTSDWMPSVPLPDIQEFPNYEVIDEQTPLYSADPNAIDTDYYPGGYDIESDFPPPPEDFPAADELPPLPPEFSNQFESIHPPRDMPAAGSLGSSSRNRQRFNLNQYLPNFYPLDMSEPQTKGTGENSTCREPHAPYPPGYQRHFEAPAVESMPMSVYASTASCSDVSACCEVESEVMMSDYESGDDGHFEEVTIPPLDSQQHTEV
Target,log2 fold change [1],log2 fold change (crizotinib),log2 fold change [2],log2 fold change [3],log2 fold change (duvelisib),log2 fold change (gandotinib),log2 fold change (tozasertib),log2 fold change [4],log2 fold change (doramapimod),log2 fold change (ispinesib),log2 fold change (bafetinib),log2 fold change [5],log2 fold change (nilotinib),log2 fold change [6],log2 fold change (dasatinib),log2 fold change [7],log2 fold change [8],log2 fold change [9],log2 fold change (tipifarnib),log2 fold change (mubritinib)
HNRNPK isoform 2 (UniProt P61978),-0.01,0.072,0.074,-0.028,0.036,-0.108,-0.021,0.052,-0.064,-0.025,-0.03,0.007,-0.084,-0.206,-0.072,-0.136,0.031,0.017,0.007,-0.024
HEXA (UniProt P06865),0.016,-0.785 (active),0.02,-0.015,0.049,0.015,0.002,-0.02,-0.016,-0.124,-0.491 (active),-0.023,-0.001,0.017,0.016,-0.036,-0.003,0.006,0.044,0.023
GNL1 (UniProt P36915),0.051,-0.014,0.162,-0.011,0.013,0.028,-0.014,0.052,-0.019,0.087,-0.02,0.019,-0.024,0.05,-0.084,0.054,0.047,-0.03,-0.152,0.009
IFRD1 (UniProt O00458),0.347,0.004,0.37 (active),0.013,0.002,0.104,0.035,-0.003,0,-0.006,0.118,-0.031,0.165,0.056,0.071,0.202,-0.011,-0.005,0.001,0.1
HMGN1 (UniProt P05114),-0.067,0.055,-0.034,0.058,-0.045,0.094,0.015,-0.027,0.013,-0.042,-0.014,-0.012,-0.022,0.057,0.146,0.019,-0.022,-0.048,0.066,-0.049
GCLM (UniProt P48507),0.058,-0.003,0.042,-0.019,-0.007,-0.15,0.108,0.06,-0.072,0.076,0.016,0.072,-0.101,-0.015,-0.095,0.019,0.042,-0.051,-0.133,0.023
GYS1 (UniProt P13807),0.017,-0.097,-0.187,0.311,-0.147,-0.015,-0.079,0.184,0.271,-0.231,0.107,0.011,0.237,-0.18,0.172,-0.036,-0.266,-0.139,0.147,0.001
GEMIN6 (UniProt Q8WXD5),-0.076,-0.055,0.097,0.091,0.088,0.034,-0.028,0.034,-0.016,-0.017,-0.011,-0.042,0.004,0.015,-0.024,-0.022,0.018,0.306 (active),-0.002,0.067
GLUL (UniProt P15104),-0.07,0.008,-0.267 (active),0.062,0.035,-0.014,-0.014,-0.047,-0.126,0.005,-0.027,-0.038,-0.061,0.062,0.015,-0.148,-0.035,-0.085,0.011,-0.112
GTF2E2 (UniProt P29084),0.037,0.012,-0.029,-0.002,0.051,-0.03,0.02,0.071,-0.025,-0.01,0.031,0.03,-0.082,-0.108,-0.241,0.005,-0.016,0.044,0.051,-0.02
FUCA2 (UniProt Q9BTY2),0.021,-0.002,0.017,-0.05,0.007,0.041,-0.008,0.014,0.058,-0.001,-0.809 (active),-0.022,0.032,0.001,0.022,-0.009,0.012,-0.019,0.077,0.013
HDGFL2 (UniProt Q7Z4V5),0.086,-0.007,-0.052,-0.04,-0.047,0.005,-0.004,-0.061,-0.045,0.019,-0.017,-0.013,-0.007,-0.061,0.035,-0.029,-0.018,-0.048,0.032,0.098
GALK1 isoform 2 (UniProt P51570),-0.1,-0.041,0.037,-0.088,-0.021,-0.087,-0.013,0.056,0.012,0.078,0.061,0.062,-0.018,-0.001,-0.043,-0.015,0.055,-0.084,-0.136,0.01
FAT1 (UniProt Q14517),0.027,0.061,-0.054,0.144,0.026,0.061,-0.124,0.009,-0.435 (active),-0.096,-0.061,0.044,0.013,0,0.046,-0.064,0.009,-0.052,0.077,0.057
FERMT3 (UniProt Q86UX7),0.038,-0.091,0.02,-0.04,0.005,-0.064,0.022,0.057,0.001,-0.04,-0.022,0.029,-0.036,-0.053,-0.075,-0.015,0.029,-0.019,-0.087,0.051
GSTO1 (UniProt P78417),0.047,0,0.013,-0.072,0.064,-0.017,-0.01,0,-0.02,0.036,0.021,0.148,-0.009,-0.021,-0.007,-0.009,0.019,-0.004,-0.014,0.018
